Only some compounds are listed: those with a hit (about 21% of all), similar ones and a draw of the others.
Pf growth 96h = P. falciparum growth inhibition at 96 hours | P. falciparum luciferase reporter growth, 96 h | Potency, µM (titrated, usually from 28.7 µM), for the others: at the top dose activity change, negative = inhibition, actives largely listed as inhibitors | hit rate 6.9% among 320,000; further: potency means the concentration at half of the fitted maximal effect; on the % scale 0 is the no-effect control and ±100 the full control effect
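Infected RBCs, 2% Hct / 0.05% parasitemia final; luciferase-reporter P. falciparum; cpd 96 h, 37 C, 5% CO2; luciferase detection reagent; luminescence.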
Shiga inhibitor = blocks Shiga toxin action in Vero cells; inhibition, % at 38.7 µM; Vero cells, Shiga toxin protein synthesis inhibition reporter; AID 2315; hit rate 9.2% among 290,000; in the data active means inhibition mostly above about 28%, no sharp cut-off; inactive means mostly below about 43%; further: 0% is about no effect
HCMV antiviral = blocks human cytomegalovirus replication; HFF cells, HCMV-luciferase reporter, 72 h; hits give low values; activity change, negative = inhibition, % at 57.5 µM; hit rate 4.5% among 410,000; AID 1259415; in the data active means activity change below about -60%; inconclusive means no clear call, values can overlap the other calls; inactive means above about -39%; further: on the % scale 0 is the no-effect control and ±100 the full control effect
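Steps: HFFs plated, 16 h 37C; compounds added; HCMV-luciferase added to MOI 1 PFU/cell; 72 h 37C; OneGlo reagent, 5 min room temperature; luminescence read, normalized to controls.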
Cycloheximide cs = affects cycloheximide protein synthesis inhibition readout, counter-screen; cell reporter, cycloheximide protein synthesis inhibition counterscreen; max response, %; hit rate 12% among 300,000; AID 2314; in the data active means max response mostly above about 13%, no sharp cut-off; inactive means mostly below about 14%; further: read at 38.3 µM for the half of the compounds with a filed dose; 0% is about no effect
Pf growth 48h = P. falciparum growth inhibition at 48 hours (one generation); P. falciparum luciferase growth in erythrocytes, 48 h; Potency, µM (highest dose often 28.7 µM), for inactives: at the top dose activity change, negative = inhibition, hits mostly inhibitors; hit rate 5.9% among 310,000; AID 504832; further: potency means the concentration at half of the fitted maximal effect; on the % scale 0 is the no-effect control and ±100 the full control effect
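Firefly luciferase activity from engineered P. falciparum reports growth; inhibitors lower the luminescent signal. Cultures contained 2% hematocrit erythrocytes at 0.1% final parasitemia.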
HCV inh = blocks hepatitis C virus; Huh7.5.1 HCVcc-Cre infection, luciferase reporter, 44 h; Potency, µM (highest dose often 41.8 µM), for the others: at the top dose activity change, negative = inhibition, most hits filed as inhibitors; hit rate 3.4% among 340,000; AID 651820; further: potency means the concentration at half of the fitted maximal effect; on the % scale 0 is the no-effect control and ±100 the full control effect
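Seed cells (1,000/well) for 4 h; treat with compound and infect with HCVcc-Cre, moi about 0.5. Incubate 44 h, then detect luciferase activity.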
Active calls of the source: *; [ ] = dose if it differs, or a comment. Unless noted, the call rests on the fitted dose curve; in most records, active means well fitted inhibition curve with a large enough effect; inconclusive means small, poorly fitted or top-dose-only effect, or another doubt; inactive means no such curve, though single readings can be large or run the other way.

CCN1CCN(Cc2ccc(NC(=O)c3cc(NC(=O)c4cnnc5ccccc45)cc(OC)c3)cc2C(F)(F)F)CC1 was read as Pf growth 96h 2.9µM*, Shiga inhibitor -4, HCMV antiviral -94*, Cycloheximide cs -4, Pf growth 48h 2.3µM* and HCV inh inconclusive.
Screening COc1cccc(C(C[N+](=O)[O-])c2c(C)[nH]n(-c3ccccc3)c2=O)c1 (configuration not stated) returned Pf growth 96h 1%, Shiga inhibitor 20, HCMV antiviral 7, Cycloheximide cs -2, Pf growth 48h 8% and HCV inh 10%.
Cc1nn(-c2ccccc2)c(Cl)c1/C=N/NS(=O)(=O)c1ccc(Br)cc1 was read as Pf growth 96h 2%, Shiga inhibitor 15, HCMV antiviral -14, Cycloheximide cs -3, Pf growth 48h 3% and HCV inh -21%.
Screening O=C(N/N=C/c1ccccc1F)NC1CCCCC1 returned Pf growth 96h -4%, Shiga inhibitor 33*, HCMV antiviral 33, Cycloheximide cs 18*, Pf growth 48h 157% and HCV inh 20%.
Screening O=C(NCC1CCCO1)C(Cc1ccccc1)N1C(=O)C2C3C=CC(C4CC34)C2C1=O (configuration not stated) returned Pf growth 96h inconclusive, Shiga inhibitor 22, HCMV antiviral -10, Cycloheximide cs -1, Pf growth 48h -7% and HCV inh 8%.
CCOc1c(Br)cc(/C=N\NC(=O)c2ccccc2)cc1OC was read as Pf growth 96h 8.3µM*, Shiga inhibitor active, HCMV antiviral -63*, Cycloheximide cs 32*, Pf growth 48h 5.2µM* and HCV inh inconclusive.
For COc1ccc(CNC(=O)c2onc(C)c2Cl)cc1 the results were Pf growth 96h 13µM*, Shiga inhibitor 20, HCMV antiviral 6, Cycloheximide cs -2, Pf growth 48h -3% and HCV inh -4%.
For CN(C)S(=O)(=O)c1cccc(NC(=O)CO/N=C(\N)c2ccccc2)c1 the results were Pf growth 96h 24%, HCMV antiviral -2, Pf growth 48h -7% and HCV inh -29%.
`CN(c1ccc(C(=O)NCc2ccccn2)cc1)S(=O)(=O)c1ccc(Cl)cc1` gave Pf growth 96h -25%, Shiga inhibitor -19, HCMV antiviral -32, Cycloheximide cs -2, Pf growth 48h -23% and HCV inh 0%.
For O=S(=O)(Nc1ccc(-c2cn3ccsc3n2)cc1)c1ccc2c(c1)OCCO2 the results were Pf growth 96h 134%, Shiga inhibitor 69*, HCMV antiviral 4, Cycloheximide cs 12, Pf growth 48h 29% and HCV inh -13%.
Screening Cc1ccccc1NS(=O)(=O)c1nnc(NC(=O)CC(C)C)s1 returned Pf growth 96h 0%, Shiga inhibitor -5, HCMV antiviral 5, Cycloheximide cs 12, Pf growth 48h -18% and HCV inh 11%.
`O=C(N/N=C/c1cc([N+](=O)[O-])ccc1O)c1cccc(N2CCCC2=O)c1` gave Pf growth 96h 33%, Shiga inhibitor -4, HCMV antiviral 11, Cycloheximide cs -3, Pf growth 48h inconclusive and HCV inh inconclusive.
Screening CCOC(=O)C1=C(c2ccccc2)N=c2s/c(=C\c3cccc(O)c3)c(=O)n2C1c1cccs1 (configuration not stated) returned Pf growth 96h inconclusive, Shiga inhibitor -8, HCMV antiviral -30, Cycloheximide cs -1, Pf growth 48h 4% and HCV inh 32µM*.
Screening Nc1ncnc2c1ncn2[C@@H]1O[C@H](COS(=O)(=O)O)[C@@H](O)[C@H]1O returned Pf growth 96h inconclusive, HCMV antiviral -1, Pf growth 48h 13µM* and HCV inh 9%.
For NS(=O)(=O)c1ccc(C(=O)Nc2ccc(-c3nc4cccnc4s3)cc2)cc1 the results were Pf growth 96h 16%, Shiga inhibitor 70*, HCMV antiviral 20, Cycloheximide cs 48*, Pf growth 48h 41% and HCV inh inconclusive.
Screening N#CC(=C(O)COC(=O)CCCNC(=O)c1ccc(Cl)cc1)c1nc2ccccc2[nH]1 returned HCMV antiviral 44 and HCV inh 1%.
`Cc1ccc(C(=O)NC2CCCc3c2cnn3-c2ccc(F)cc2F)cn1` (configuration not stated) gave Pf growth 96h inconclusive, Shiga inhibitor -6, HCMV antiviral -86*, Cycloheximide cs -1 and Pf growth 48h 71%.
For COc1ccc(NC(C)C(=O)N/N=C/c2ccccc2OCc2cccc(Br)c2)cc1 (configuration not stated) the results were Pf growth 96h 35%, Shiga inhibitor -7, HCMV antiviral 14, Cycloheximide cs 1, Pf growth 48h inconclusive and HCV inh 11µM*.
